Where a name gives a salt, the structure may show the parent alone.
How the values were obtained:
Assay in all cases: Euclidean distance of Cell Painting phenotypic profile (signed KS, 77 features) to DMSO centroid (dimensionless distance); 5 or 10 uM (library dependent); higher = stronger phenotypic change vs DMSO (phenoactivity)
Conditions in all cases: 48 h
786-O = system: 786-O
Summary of the method: (§1)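 Library compounds were applied at 10 or 5 uM, depending on the library, with 0.1% DMSO final, for 48 h to five cancer lines and a healthy fibroblast line. After staining, cells were imaged confocally at 20X across 9 fields per well, and Harmony extracted 77 features, each scored as a signed Kolmogorov-Smirnov statistic against vehicle wells on the same plate. Phenoactivity is the Euclidean distance between each profile and the median vehicle profile, with profiles first plate-position corrected, correlation-weighted and averaged over replicates at the top dose.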

A549 = system: A549
Summary of the method: as §1

DU145 = system: DU145
Summary of the method: as §1

FB = system: FB
Summary of the method: as §1

HEPG2 = system: HEPG2
Summary of the method: as §1

OVCAR4 = system: OVCAR4
Summary of the method: as §1

Row | SMILES | Euclidean distance (786-O) | Euclidean distance (A549) | Euclidean distance (DU145) | Euclidean distance (FB) | Euclidean distance (HEPG2) | Euclidean distance (OVCAR4)
1 | CO[C@@H]1[C@H](OC(=O)/C=C/C=C/C=C/C=C/C(=O)O)CC[C@]2(CO2)[C@H]1[C@@]1(C)O[C@@H]1CC=C(C)C [Fumagillin] | 2.75 | 2.91 | 4.57 | 2.95 | 1.89 | 3.29
2 | Cc1c(Cc2ccc3ccccc3n2)c2cc(F)ccc2n1CC(=O)O | 1.27 | 1.14 | 0.888 | 1.16 | 2.13 | 1.52
3 | COc1cc(OC)c2c(=O)[nH]c(-c3cc(C)c(OCCO)c(C)c3)nc2c1 [Apabetalone (RVX-208)] | 1.25 | 0.468 | 1.25 | 0.996 | 0.48 | 0.642
4 | CCc1nc2c(C)cc(N3CCN(CC(=O)N4CC(O)C4)CC3)cn2c1N(C)c1nc(-c2ccc(F)cc2)c(C#N)s1 [Ziritaxestat (GLPG1690)] | 1.57 | 1.31 | 0.685 | 2.02 | 1.42 | 1.68
5 | N#Cc1ccc2[nH]cc(CCCCN3CCN(c4ccc5oc(C(N)=O)cc5c4)CC3)c2c1 [Vilazodone HCl] | 2.53 | 2.23 | 1.66 | 1.66 | 2.24 | 1.77
6 | O=C(Oc1cc(S(=O)(=O)c2ccccc2)ccc1[N+](=O)[O-])c1ccc(Cl)cc1 | 1.76 | 1.8 | 1.4 | 1.14 | 1.96 | 1.27
7 | CCCCc1nc(Cl)c(CO)n1Cc1ccc(-c2ccccc2-c2nnn[nH]2)cc1 [Losartan Potassium (DuP 753)] | 0.807 | 0.621 | 0.847 | 0.722 | 0.759 | 0.893
8 | NC(=O)c1cnc(N[C@@H]2CCCC[C@@H]2N)nc1Nc1cccc(-n2nccn2)c1 | 1.35 | 2.72 | 1.89 | 2.25 | 2.24 | 2.83
9 | CNCc1cc(-c2ccccc2F)n(S(=O)(=O)c2cccnc2)c1 [Vonoprazan Fumarate (TAK-438)] | 0.884 | 0.5 | 0.972 | 1.23 | 0.474 | 0.89
10 | Cn1c(N2CCCCS2(=O)=O)nc(C(=O)NCc2ccc(F)cc2)c(O)c1=O | 3.24 | 2.86 | 4.79 | 2.83 | 3.37 | 3.36
11 | O=C(CO)[C@@H](O)[C@H](O)[C@H](O)CO [Fructose] | 1.08 | 0.996 | 0.637 | 0.813 | 0.424 | 1.17
12 | CC(N/C(=N\C#N)Nc1ccncc1)C(C)(C)C (configuration not stated) [Pinacidil] | 1.01 | 0.907 | 2.42 | 1.15 | 0.55 | 1.54
13 | O=C(C=Cc1ccccc1)NC(NC(=S)Nc1ccc(Cl)cc1)C(Cl)(Cl)Cl (configuration not stated) | 1.51 | 2.16 | 1.33 | 1.53 | 2.23 | 1.08
14 | CCN(CC)CCCC(C)Nc1nc(C)cc(Nc2ccc3nc(C)cc(N)c3c2)n1 (configuration not stated) | 0.637 | 0.976 | 0.753 | 0.932 | 2.01 | 1.16
15 | CN(C)Cc1c(C(=O)NCCOc2ccc(C(=O)NO)cc2)oc2ccccc12 | 2.9 | 4.31 | 3.96 | 3.8 | 4.14 | 3.47
16 | COc1ccnc2[nH]cc(C(=O)C(=O)N3CCN(C(=O)c4ccccc4)C[C@H]3C)c12 | 0.998 | 1.1 | 0.533 | 0.737 | 0.554 | 1.47
17 | O=C(O)c1cccnc1Nc1cccc(C(F)(F)F)c1 [Niflumic acid] | 0.923 | 1.01 | 1.02 | 1.24 | 1.19 | 1.26
18 | Cc1nc(Nc2ccc(F)cc2)nc(N2CCc3ccccc3C2C)c1C (configuration not stated) [Revaprazan Hydrochloride] | 1.38 | 1.19 | 1.06 | 1.28 | 1.21 | 1.13
19 | COc1ccccc1OCCNCC(O)COc1cccc2[nH]c3ccccc3c12 (configuration not stated) [Carvedilol Phosphate] | 2.5 | 2.28 | 1.98 | 1.66 | 2.55 | 1.81
20 | CN1CCC(COc2cnc(-c3cccc(Cn4nc(-c5cccc(C#N)c5)ccc4=O)c3)nc2)CC1 | 1.74 | 3.89 | 2.96 | 2.46 | 1.76 | 1.52
21 | C[C@@H]1O[C@@H](O[C@H]2[C@H](Oc3cc(O)c4c(c3)O[C@H](c3ccc(O)cc3)CC4=O)O[C@H](CO)[C@@H](O)[C@@H]2O)[C@H](O)[C@H](O)[C@H]1O [Naringin] | 1.25 | 1.01 | 0.644 | 1.2 | 0.575 | 1.74
22 | COc1ccc(C[C@@H]2c3cc(OC)c(OC)cc3CC[N@+]2(C)CCC(=O)OCCCCCOC(=O)CC[N@@+]2(C)CCc3cc(OC)c(OC)cc3[C@H]2Cc2ccc(OC)c(OC)c2)cc1OC [Cisatracurium Besylate] | 1.42 | 0.822 | 0.815 | 1.11 | 1.11 | 1.35

— the supplement of paper PMC10127200
